Source: PubChem BioAssay
Compounds with a hit are over-represented: about 3.1% of the library has one in this group of screens.
VDR inhibitor = vitamin D3 receptor (human) inhibition. P11473. VDR-SRC2-3 peptide fluorescence polarization, 2 h. Potency, µM, for the others: max response, negative = inhibition, most hits filed as inhibitors. 400,000 compounds, 0.93% hits; also: potency is read from the fitted curve at half-maximal effect; % is scaled to controls: 0 for no effect and ±100 for the full control effect
Target sequence (P11473 whole entry, looked up): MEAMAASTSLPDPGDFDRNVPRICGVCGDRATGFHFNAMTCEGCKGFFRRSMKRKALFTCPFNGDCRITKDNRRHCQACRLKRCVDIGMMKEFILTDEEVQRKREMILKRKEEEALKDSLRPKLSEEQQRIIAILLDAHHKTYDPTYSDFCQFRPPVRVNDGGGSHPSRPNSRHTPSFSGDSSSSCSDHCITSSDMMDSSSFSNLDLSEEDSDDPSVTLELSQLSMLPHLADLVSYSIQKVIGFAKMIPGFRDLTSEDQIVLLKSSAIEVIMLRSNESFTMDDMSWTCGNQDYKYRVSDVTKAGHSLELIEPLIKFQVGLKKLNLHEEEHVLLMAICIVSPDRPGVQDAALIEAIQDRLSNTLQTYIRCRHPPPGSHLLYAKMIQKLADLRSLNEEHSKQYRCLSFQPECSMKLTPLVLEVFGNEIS
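VDR–SRC2-3 interaction, FP format. Cmpds 23 nl via pintool, brief spin, 2 h ambient incubation.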
TSG101-PTAP inh = blocks PTAP/TSG101 interaction to inhibit HIV-1 budding; Q99816; Fluorescence polarization, FITC-PTAP peptide / Tsg101 binding; Potency, µM (titrated, usually from 115 µM), inactives show top-dose activity change, negative = inhibition, actives largely listed as inhibitors; 340,000 tested, under 10 active; AID 493005; active = well fitted inhibition curve with a large enough effect in the main read-out, with a control signal flat, not every such curve was filed as active; inconclusive = small, poorly fitted or top-dose-only effect, or effect the other way, or a change in a side signal; inactive = no such curve, though single readings can be large or run the other way; also: potency is read from the fitted curve at half-maximal effect; % of control where 0% means no effect
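Tsg101 binding domain (10 uM final) was mixed with compound and a FITC-labeled PTAP peptide (50 nM final) in HEPES pH 7.5 buffer with NaCl, Tween 20, EDTA and TCEP; fluorescence polarization was read after 20 min at r.t.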
PLK1 PBD inh = inhibitors of human PLK1 polo-box domain binding | Plk1 PBD binding of FITC phosphopeptide, fluorescence polarization | P53350 | 360,000 compounds, 2.8% hits | Potency, µM, for the others: max response, negative = inhibition, hits mostly inhibitors; also: potency is read from the fitted curve at half-maximal effect; series mostly up to about 57 µM; % is scaled to controls: 0 for no effect and ±100 for the full control effect; nearly all actives have a fitted effect of over 65% in size
TSHR antagonist = human thyrotropin receptor antagonism | AID 504810 | TSHR-expressing cells, TSH-stimulated cAMP HTRF, 2 h; hits give low values | 330,000 compounds, 0.2% hits | P16473 | activity change, negative = inhibition, % at 11.5 µM;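 active = activity change below a set negative limit, meaning inhibition stronger than a set level, cut at about -70% in these data; inconclusive = activity change between two set negative limits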; also: % is scaled to controls: 0 for no effect and ±100 for the full control effect
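Competitive HTRF cAMP read-out (cryptate anti-cAMP antibody, cAMP-d2; 30 min, room temperature) in freshly harvested TSHR cells. Compounds added before TSH at EC80 (4nM final), followed by 2 hours' incubation at 37 deg C.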
uPA surface inh = blocks generation of uPA at the cell surface. cell surface uPA generation assay, qHTS. Potency, µM (doses to about 38.3 µM), for the others: at the highest dose activity change, negative = inhibition, hits mostly inhibitors. 330,000 compounds, 0.31% hits; active = well fitted inhibition curve with a large enough effect; inconclusive = small, poorly fitted or top-dose-only effect; inactive = no such curve, though single readings can be large or run the other way; tested in mouse RAW 264.7 cells; also: potency is read from the fitted curve at half-maximal effect; % is scaled to controls: 0 for no effect and ±100 for the full control effect; nearly all actives have a fitted effect of over 55% in size
Starred values were filed as active, the others as inactive; ? = inconclusive; · = no result shown. Unless noted, calls follow the shape of the dose curve; as a rule, active = well fitted curve in the direction sought with a large enough effect; inconclusive = small, poorly fitted or top-dose-only effect, or another doubt; inactive = no such curve, though single readings can be large; an effect the other way counts as inactive or inconclusive.

SMILES	VDR inhibitor	TSG101-PTAP inh	PLK1 PBD inh	TSHR antagonist	uPA surface inh
CC/C=C\C/C=C\C/C=C\C/C=C\C/C=C\C/C=C\CCC(=O)NCC(=O)O	-12%	·	·	·	·
O=C(CSc1ncnc2scc(-c3ccccc3)c12)N1CCN(c2ccccc2F)CC1	-13%	1%	-6%	-10	3%
COc1ccc(N2CC(NC(=O)c3cccs3)CC2=O)cc1 (stereo not drawn)	5%	·	·	·	·
CC1OC(=O)c2cc3ccccc3nc21 (stereo not drawn)	·	·	-2%	·	·
COCCn1c(C)cc(C(=O)COC(=O)c2cccnc2SC)c1C	?	0%	-9%	-5	-7%
O=c1c2ccccc2[nH]c2ccc(O)cc12	6%	-12%	30µM*	-4	-3%
Cc1ccc(S(=O)(=O)NCCOc2nc(N(C)C)nc(N(C)C)n2)cc1	?	0%	24µM*	3	7%
NC(=O)CC[C@H](NC(=O)c1ccc(F)cc1)C(=O)OCC(=O)NCc1ccc(F)cc1	71µM*	-5%	?	-7	3%
O=C(O)c1cccc(N2C(=O)CCC2=O)c1	·	·	·	7	·
COCCn1c(C)cc(C(=O)COC(=O)c2ccccc2Br)c1C	-3%	0%	2%	-11	2.5µM*
Cc1oc2c(cc(NS(=O)(=O)c3ccc(C(C)C)cc3)c3ccccc32)c1C(=O)O	-3%	-29%	19µM*	-12	-1%
Cc1cc2c(cc3c(SCC(=O)Nc4cccc(Cl)c4C)nnc(C)n32)o1	24%	·	·	·	·
CSCCC1NC(=O)N(CC(=O)Nc2c(Cl)cc(Cl)cc2Cl)C1=O (stereo not drawn)	-10%	-3%	8.4µM*	-15	-1%
Cc1ccc(CC(=S)N2CCOCC2)cc1	-30%	-1%	19µM*	2	2%
Cc1ccc(S(=O)(=O)NCC(=O)N2CCCCC2)cc1	-2%	0%	1%	-12	0%
Nc1c(S(=O)(=O)O)cc(Nc2ccc(Cl)cc2)c2c1C(=O)c1ccccc1C2=O	32µM*	·	·	·	·
Cc1nc(-c2ccc(F)cc2)sc1CCNC(=O)C(=O)Nc1ccc2c(c1)OCO2	17%	·	·	·	·
C=CCc1cccc2cc(C(=O)Nc3cccc(Cl)c3)c(=O)oc12	-5%	·	·	·	·
COC(=O)c1ccc(Nc2ncnc3c2nc2n3CCCC2)cc1	0%	·	·	·	·
Cc1ccc(C2=NOC(=O)/C2=C\c2ccc(C)o2)cc1	?	3%	0.75µM*	-1	-1%
O=[N+]([O-])c1ccc(N2CCCCCC2)c([N+](=O)[O-])c1	-19%	-7%	-12%	-1	-4%
CC1(Oc2cccc(F)c2)CCN(Cc2ccc(-c3ccccc3)o2)C1 (stereo not drawn)	·	·	-6%	·	·
COc1cccc(-c2csc(N3CCC(C(N)=O)CC3)n2)c1	·	·	·	-11	·
Cc1cc(Oc2nc3ccccn3c(=O)c2/C=C(\C#N)C(=O)NC2CCS(=O)(=O)C2)ccc1Cl (stereo not drawn)	32µM*	-5%	-12%	18	-11%
CCOc1cc(/C=C\[N+](=O)[O-])ccc1OCC(=O)Nc1ccccc1C	4.5µM*	3%	?	-4	8%
SMILES	VDR inhibitor	TSG101-PTAP inh	PLK1 PBD inh	TSHR antagonist	uPA surface inh
Cc1nc2ccccc2nc1OCC(=O)NCc1ccc2c(c1)OCO2	-11%	-5%	2.7µM*	3	-1%
Nc1ccc(S(=O)(=O)Nc2nccs2)cc1N=Nc1ccccc1[N+](=O)[O-]	?	-3%	30µM*	·	-5%
O=C(Nc1ccc(-c2nc3ccccc3[nH]2)cc1)c1ccccc1NS(=O)(=O)c1ccc(F)cc1	11%	1%	27µM*	-27	4%
CCOc1cc(/C=C2\C(=O)N(CCC#N)N=C2C)ccc1OCC(N)=O	-5%	-14%	19µM*	-1	18%
CCC(C(=O)NCC1CCCO1)N(Cc1ccc(F)cc1)C(=O)CNS(=O)(=O)c1ccccc1 (stereo not drawn)	-16%	-3%	?	0	2%
COc1ccc(/C=C/C(=O)c2cc(F)ccc2OC(=O)c2ccc(OC)c(OC)c2)cc1OC	-22%	-2%	-4%	7	-26%
Cc1cc(Cl)ccc1OCCn1cncn1	-8%	-1%	4%	6	1%
CCn1nc(C)c2c(-c3ccccc3)cc(=O)n(C(C)C(=O)Nc3ccc(OC)c(OC)c3)c21 (stereo not drawn)	4%	·	·	·	·
CCOC(=O)CNC(=O)CC(c1cc(OC)c(OC)c(OC)c1)N1Cc2ccccc2C1=O (stereo not drawn)	17%	·	·	·	·
O=S(=O)(NN1CCOCC1)c1ccc(Cl)s1	9%	1%	21µM*	-7	1%
CN(C)S(=O)(=O)c1cccc(-n2sc3ccccc3c2=O)c1	32µM*	-3%	1.2µM*	-15	-23%
CCOC(=O)COc1c(-c2ccc(OC)cc2)oc2ccccc2c1=O	-1%	-5%	-1%	4	0%
CC(C)c1ccc(S(=O)(=O)/N=C2/C=C(Sc3ncn[nH]3)C(=O)c3ccccc32)cc1	10µM*	-5%	1.5µM*	-41	-19%
COc1ccc(C(=O)CCN2CCN(c3ccccc3F)CC2)cc1	22µM*	0%	11µM*	21	-7%
O=C(NCCc1ccccc1)c1ccc(Nc2nc3ccccc3n3nnnc23)cc1	-11%	·	·	·	·
Cc1nc2ccccc2n1CC(=O)N/N=C\C=C\c1ccccc1	-1%	-4%	-7%	-81*	3%
Cc1ccccc1N/N=C/c1sc(=O)n(Cc2cccc(C(=O)O)c2)c1Cl	?	-4%	27µM*	-45	1%
CCOC(=O)c1sc(-c2ccc(C)cc2)c(C#N)c1C	-28%	0%	24µM*	3	-1%
CCOc1ccc(CCNC(=O)C(CC)n2nc(C)c3c(C)n(-c4ccccc4)nc3c2=O)cc1 (stereo not drawn)	7%	·	·	·	·
CCOc1ccc2nc(NC(=O)CSc3nc(-c4ccccc4)c(C#N)c(=O)[nH]3)sc2c1	-5%	-9%	21µM*	-9	-1%
Cc1cc(C)c(Nc2n[nH]c(=S)s2)cc1C	·	·	27µM*	·	·
COC(=O)c1cc(=O)nc2sc(-c3ccc(F)cc3)nn12	45µM*	0%	6.7µM*	4	·
O=C(Nc1cc(Sc2ccccn2)cc([N+](=O)[O-])c1)c1ccc([N+](=O)[O-])cc1	?	0%	1.1µM*	-20	6%
CO[C@@H]1C[C@H](O[C@H]2[C@@H](C)[C@H](O[C@@H]3O[C@@H](C)C[C@@H](N(C)C)[C@@H]3OC(C)=O)[C@H](C)C[C@]3(CO3)C(=O)[C@H](C)[C@H](OC(C)=O)[C@H](C)[C@H](C)OC(=O)[C@@H]2C)O[C@H](C)[C@@H]1OC(C)=O	-3%	·	·	·	·
CSc1cc(-c2ccc(Cl)cc2)c(C(=O)NN)s1	?	-5%	-5%	-10	·
